Shown are actives, neighbours in structure and some others; about 4.2% of the full set was active somewhere.
FBA Mtb inh: inhibitors of M. tuberculosis fructose-bisphosphate aldolase; P9WQA3; purified M. tuberculosis FBA, fluorescence read-out; inhibition, % at 1 µM; actives 2.3% (n = 360,000); AID 588726; in the data active = inhibition above about 27%;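 note: 0% = vehicle and 100% = reference inhibitor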
GDH-TPI inh: counter-screen for M. tuberculosis FBA inhibitors: GDH-TPI coupled enzymes | GDH-TPI coupled enzyme counterscreen, NADH absorbance | inhibition, % at 4.8 µM | actives 1.2% (n = 360,000) | AID 588335; in the data active = inhibition above about 30%;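 note: 0% = DMSO wells and 100% = wells lacking the enzyme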
PrPC TRFRET: reduces human prion protein on the cell surface; P04156; AID 720596; inhibition, % at 13.8 µM; actives 0.43% (n = 370,000); cell surface PrPC, TR-FRET read-out; in the data active = inhibition above about 24%; note: 0% = median of the test wells and 100% = reference compound wells
RecA splice inh: inhibitors of M. tuberculosis RecA intein splicing. P9WHJ3. cell-free RecA intein splicing, fluorescence. inhibition, % (test concentration not listed). actives 0.75% (n = 290,000); in the data active = inhibition above about 30%;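 note: 0% = vehicle wells and 100% = reference inhibitor control wells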
BJeLR lethal: BJeLR cell viability loss | inhibition, % (no concentration beside the values) | actives 0.17% (n = 300,000) | BJeLR (HRASV12) viability, CellTiter-Glo ATP luminescence, 48 h; in the data active = inhibition above about 50%
Numbers without * were called inactive; i = inactive; x = no result shown; + = active, no number.

SMILES | FBA Mtb inh | GDH-TPI inh | PrPC TRFRET | RecA splice inh | BJeLR lethal
N=c1c(C(=O)NCC2CCCO2)cc2c(=O)n3ccccc3nc2n1Cc1cccnc1 (centres undefined) | + | 16 | -52 | i | -1
COc1ccc(-c2ccc(C(=O)NCC3CCOCC3)c3occc23)c(C)c1 | 132* | -4 | 11 | x | x
CC(=O)c1cc(-c2cnn(Cc3ccccc3)c2)c(=O)n2c1CCC2 | x | x | 6 | x | x
CC(=O)N1CCc2cc(S(=O)(=O)NCCC(=O)N(C)Cc3ccccc3F)ccc21 | x | x | 1 | x | x
COc1cc(C2C3=C(CC(c4ccco4)CC3=O)Nc3ccccc3N2C(C)=O)cc(OC)c1OC (centres undefined) | -3 | 26 | 0 | 3 | -4
Cc1nn(-c2ccccc2)c(C)c1C=NNC(=O)CSc1nc2ccccc2n1C | x | x | -2 | x | x
Nc1ccc(-c2ccc(N)cc2)cc1 | 5 | -3 | 10 | x | x
CCOC(=O)[C@@]12CCC3=C1N(CCC3)C(=O)[C@H](CC(=O)N1CCSCC1)C2 | x | x | 0 | x | x
CC(C)OC(=O)c1cc(C(=O)c2cc(F)ccc2O)coc1=N | 5 | 36* | 1 | -11 | -6
CN(C)Cc1c(C(=O)N/N=C/C=C/c2ccccc2)nnn1-c1nonc1N | -2 | 34* | 7 | x | -4
CCOC(=O)N1CCN(C(=O)C[C@H]2C[C@@]3(C(=O)OC)C(=C[C@H](C4CCCC4)O[C@@H]3C)N(CCC3=CCCCC3)C2=O)CC1 | x | x | 0 | x | x
O=C(OCCN1CCN(C2CN(Cc3cn(Cc4ccccc4Cl)nn3)S(=O)(=O)C2)CC1)c1cccs1 (centres undefined) | x | x | -1 | x | x
COc1cc(/C=N/NC(=O)c2ccc(-n3cccc3)cc2)ccc1O | -2 | 43* | 3 | -2 | 4
O=C(CC1S/C(=N/N=C/c2cccs2)NC1=O)Nc1ccc(Cl)c(Cl)c1 (centres undefined) | -1 | 16 | 5 | -2 | 9
COc1ccc(/C=C2\Sc3ccc(C(=O)NCc4cccnc4)cc3N(C)C2=O)cc1OC | 0 | 35* | -3 | -1 | 4
Cc1ccccc1C(=O)NC1CCCCN(Cc2cccc(Cl)c2)C1=O (centres undefined) | x | x | -8 | x | x
COc1ccc(CCN(Cc2cccs2)S(=O)(=O)c2ccc(C)c(C)c2)cc1OC | x | x | 2 | x | x
COc1ccc(-n2cc(COC(=O)NCCc3ccccc3)nn2)cc1 | x | x | -2 | x | x
COc1ccc(C(=O)N/C(=C\c2cn(C)c3ccccc23)C(=O)NCCN2CCOCC2)cc1OC | 3 | 44* | -4 | 0 | 0
CCOC(=O)N1CCC2(CC1)C(C#N)=C(N)Oc1c2c(C)nn1-c1cccc(Cl)c1 | 2 | 8 | -2 | 63* | -5
C[C@H](O)[C@@H]1CN2CCc3ccc(N4CCOCC4)cc3[C@@H]2C[C@@H]1N(C)C(=S)NCCc1ccccc1 | x | x | -11 | x | x
c1ccc(Cn2c(-c3ccco3)nc3nc4ccccc4nc32)cc1 | + | 21 | -19 | -14 | 7
CN(C)C(=O)COc1ccc2ccc(=O)oc2c1 | 23 | 7 | 11 | -1 | 5
Cc1ccc(/C=N/Nc2cc(C)nc(N3CCOCC3)n2)cc1 | -2 | 31* | 2 | -3 | 4
COc1ccc2c(c1)c1ncn(CCCN3CCOCC3)c(=O)c1n2C | 170* | 9 | -4 | 3 | 11
SMILES | FBA Mtb inh | GDH-TPI inh | PrPC TRFRET | RecA splice inh | BJeLR lethal
Cc1ccc2nc(-c3ccco3)c(Nc3ccccc3)n2c1 | 192* | 9 | 10 | -4 | -4
Cc1c(/C=C(\CC(=O)O)c2nc3ccccc3s2)cc(C#N)n1C | 10 | 43* | -8 | -3 | -1
O=C(Nc1ccc(Br)cc1)Nc1ccccc1F | -1 | 0 | 23 | 3 | 3
CN1CCC[C@H]1CCNc1ccc2c(=O)c3ccccc3n(C)c2c1 | 187* | 33* | 0 | x | x
COC(=O)Nc1ccc(C)cc1NC(=O)OC | 4 | 6 | 2 | -3 | -2
O=c1c2ccccc2nc2n1CCC2 | -2 | 10 | -1 | 51* | -4
